# In PubChem BioAssay (EPA / NIEHS):
# The source made the active and inactive calls. How the source made its calls: active means hit-call score of the fitted dose curve at least 0.9, where 1 is the maximum; inactive means score below 0.9.
# Assay: APR_HepG2_MicrotubuleCSK_24hr: Apredica 24-hour HepG2 Assay for Microtubule CSK Stabilty (AID 2282909)
# Details: HepG2 microtubule cytoskeleton imaging, actives raise or lower the signal
# Procedure: APR_HepG2_24hr is a cell-based, multiplexed-readout assay that uses HepG2, a human liver cell line, with measurements taken at 24 hours after chemical dosing in a 384-well plate.APR_HepG2_MicrotubuleCSK_24hr is one of 10 assay component(s) measured or calculated from the APR_HepG2_24hr assay. It is designed to make measurements of protein conformation, a form of conformation reporter, as detected with fluorescence intensity signals by HCS Fluorescent Imaging technology.Data from the assay component APR_HepG2_MicrotubuleCSK_24hr was analyzed into 1 assay endpoint. This assay endpoint, APR_HepG2_MicrotubuleCSK_24hr, was analyzed with bidirectional fitting relative to DMSO as the negative control and baseline of activity. Using a type of conformation reporter, measures of protein for gain or loss-of-signal activity can be used to understand the signaling at the cellular-level. Furthermore, this assay endpoint can be referred to as a primary readout, because this assay has produced multiple assay endpoints where this one serves a signaling function. To generalize the intended target to other relatable targets, this assay endpoint is annotated to the cell morphology intended target family, where the subfamily is cell conformation.
# Cells were treated with dimethyl sulfoxide (DMSO) as a solvent control at a final concentration of 0.5% v/v or with compounds in DMSO with a resulting final DMSO concentration of 0.5% v/v. Compound treatment was done at concentrations of 0.39, 0.78, 1.56, 3.12, 6.24, 12.5, 25, 50, 100, and 200 uM in duplicate on each plate. Cells were treated with compounds for 1, 24, or 72 hr. Carbonyl […] m-chloro-phenylhydrazone (CCCP) and taxol were used as positive controls for mitochondrial function and cytoskeletal stability, respectively; DMSO served as the negative control for this experiment. Cells were fixed by the direct addition of 50 uL formaldehyde in Hank's Balanced Salt Solution (HBSS) to a final concentration of 3.7%. After incubation in the fixation medium for 30 min at room temperature (293-298 K), cells were rinsed twice with HBSS and treated with cell permeabilization buffer (16 uL of 0.5% Triton X-100) for 10 min at room temperature (293-298 K) before labeling. For mitochondrial membrane potential and mitochondrial measurements, pre-fixed cells were incubated with 50 uL of MitoTracker Red CMXRos (Invitrogen) at a concentration of 250 nM for 30 min before fixation. In the remaining cases, post-fixed cells were labeled by incubation with a multiplexed mixture of primary antibodies in HBSS for 60 min at room temperature (293-298 K) to detect immunoreactivity of c-Jun (1:500), phospho-histone H3 (1:100), phospho-histone H2A.x (1:200), p53 (1:400), alpha-tubulin (1:200) and Hoechst 33342 (2 ug/mL). Cells were labeled for multiplexed imaging on two separate plates: a) Hoechst 33342, MitoTracker Red, phospho-histone H3, and alpha-tubulin, and b) Hoechst 33342, phospho-histone H2A.x, and c-Jun. A final rinse with HBSS (50 uL) was performed before analysis. The primary and secondary antibodies for the proteins were phospho-histone H3 (rabbit anti-phospho-histone H3 and FITC-donkey anti-rabbit IgG), phospho-histone H2A.x (mouse anti-phospho-histone H2A.x and FITC-donkey anti-mouse IgG), c-Jun (rabbit anti-phospho-c-Jun and Cy3-donkey anti-rabbit IgG), p53 (sheep anti-p53 and Cy5-donkey anti-sheep IgG), alpha-tubulin (mouse anti-alpha-tubulin and Cy5-donkey anti-mouse IgG). These antibodies are available as the CellCiphr HepG2 assay kit (Millipore).Digital images of each well were captured using a Cellomics ArrayScan VTI (Thermo Scientific Cellomics) (0.8 NA objective, 0.63x optical coupler, and XF-93 filter set) at 20x magnification. The images were acquired using the autofocus feature of the ArrayScan instrument, which entails the following steps. First, the camera focuses on channel 1 (Hoechst 33342), where nuclei are identified. Second, a Z offset of 1 um is used for capturing mitochondria (MitoTracker Red). […]
SMILES,AC50,outcome
CCOC(=O)c1ccc(C2CCC(NC[C@H](O)COc3ccc(O)c(NS(C)(=O)=O)c3)CC2)cc1 (stereo not given in full),90.2 µM (active),–
CCC(C)(C)C(=O)O[C@H]1C[C@@H](C)C=C2C=C[C@H](C)[C@H](CC[C@@H]3C[C@@H](O)CC(=O)O3)[C@H]21,–,inactive
CC(C)CCCCCCCOC(=O)CCCCC(=O)OCCCCCCCC(C)C,–,inactive
CC(C)=CCCC(C)=CC=O,–,inactive
CN(C)c1ccc(Cc2ccc(N(C)C)cc2)cc1,–,inactive
CC(O)CN(CCN(CC(C)O)CC(C)O)CC(C)O (stereo not given),–,inactive
CC(C)CC(C)(O)C#CC(C)(O)CC(C)C (stereo not given),–,inactive
O=C1OC(=O)C2C3C=CC(C3)C12 (stereo not given),–,inactive
Cc1ccc(C)c(O)c1,–,inactive
COc1ccc2sc(C(=O)Nc3nnn[nH]3)c(OC(C)C)c2c1,–,inactive
O=C1CCCCCN1,–,inactive
O=C(OC[C@H]1O[C@@H](OC(=O)c2cc(O)c(O)c(OC(=O)c3cc(O)c(O)c(O)c3)c2)[C@H](OC(=O)c2cc(O)c(O)c(OC(=O)c3cc(O)c(O)c(O)c3)c2)[C@@H](OC(=O)c2cc(O)c(O)c(OC(=O)c3cc(O)c(O)c(O)c3)c2)[C@@H]1OC(=O)c1cc(O)c(O)c(OC(=O)c2cc(O)c(O)c(O)c2)c1)c1cc(O)c(O)c(OC(=O)c2cc(O)c(O)c(O)c2)c1,–,inactive
O=c1[nH]c2ccc(S(=O)CCN3CCC(Cc4ccc(F)cc4)CC3)cc2o1 (stereo not given),–,inactive
CC(=O)OC[C@H]1O[C@@](COC(C)=O)(O[C@H]2O[C@H](COC(C)=O)[C@@H](OC(C)=O)[C@H](OC(C)=O)[C@H]2OC(C)=O)[C@@H](OC(C)=O)[C@@H]1OC(C)=O,–,inactive
Cn1c(=O)c2c(ncn2C)n(C)c1=O,–,inactive
CC(C)=CCC/C(C)=C\CO,–,inactive
Cc1ccc(N)cc1O,–,inactive
O=C(O)c1cc(N=Nc2ccc(S(=O)(=O)Nc3ccccn3)cc2)ccc1O,–,inactive
COCCOCCOCCOC,–,inactive
C1=CCCC=CCCC=CCC1,–,inactive

SMILES,AC50,outcome
O=C(CCCCCCCCc1cccnc1)N1CCC(C=C(c2ccccc2)c2ccccc2)CC1,–,inactive
O=P(OC(CCl)CCl)(OC(CCl)CCl)OC(CCl)CCl,–,inactive
Clc1nc(Cl)c(Cl)c(Cl)c1Cl,–,inactive
COCCOc1cc2cc(C(=O)NC3CCN(C(C)C)CC3)n(CC(=O)Nc3ccc(Cl)cn3)c2cn1,–,inactive
O=C(O)c1cccc(Oc2ccccc2)c1,–,inactive
CC(=O)OCCC(C)C,–,inactive
C=CCCCCCCCCC(=O)O,–,inactive
COc1ccc(/C=C/S(=O)(=O)NC(=O)c2ccc(C)cc2Cl)cc1,–,inactive
CC/C(=C\C(=N/O)C(N)=O)C(C)[N+](=O)[O-] (stereo not given),–,inactive
O=C(O)c1cccc(N(Cc2cccnc2)c2ccc(OC(F)F)c(OC(F)F)c2)c1,–,inactive
CC[C@H]1CC[C@H](NCc2cc3c(cc2OC)[C@H]2C[C@H]2C(=O)N3C)[C@H](c2ccccc2)N1,–,inactive
COC(=O)c1ccccc1O,–,inactive
CCNc1ccccc1,–,inactive
CCOCCO,–,inactive
O=C(O)CCN(C1(C(=O)NO)CCCC1)S(=O)(=O)c1ccc(Oc2ccc(F)cc2)cc1,–,inactive
Fc1ccccc1[C@@H](F)COC1CCC(Nc2ncnc3[nH]ncc23)CC1 (stereo not given in full),78.4 µM (active),–
Nc1nc2ncc(CNc3ccc(C(=O)N[C@@H](CCC(=O)O)C(=O)O)cc3)nc2c(=O)[nH]1,–,inactive
CCCC(=O)OCC,–,inactive
COC(=O)CC(=O)OC,–,inactive
NC(=O)NO,–,inactive
